Source: PubChem BioAssay
Only some compounds are listed: those with a hit (about 4.1% of all), similar ones and a draw of the others.
hgDAF-12 ag: hgDAF-12 agonism, primary luciferase screen; HEK293 GAL4-hgDAF12 UAS-luciferase reporter, agonist luminescence; normalized to butyrate control; activation, % at 6.8 µM; 370,000 tested, 1.8% active; AID 687014;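 active = activation above a cutoff set at the mean of all screened compounds plus 3 SD, cut at about 10% in these data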
DAX1 inh-1: NR0B1 (DAX1) inhibition | P51843 | HEK293 Gal4-DAX1 luciferase reporter, luminescence | inhibition, % at 6.75 µM | 340,000 tested, 0.99% active | AID 504766;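 active = inhibition above the mean over all tested compounds plus 3 SD, cut at about 4.2% in these data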;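 note: inhibition shows as a rise in luminescence from relieved DAX1 repression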
ssDAF12 agonist: S. stercoralis DAF-12 activation, primary screen; HEK293 ssDAF-12/GRIP1 lit1-tk-luc reporter, luminescence; % of 3 µM dafachronic acid response; AID 652126; activation, % at 6.8 µM; 370,000 tested, 1% active;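 active = activation above the mean over all tested compounds plus 3 SD, cut at about 0.9% in these data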
DAX1 inh-2: DAX1 (NR0B1) inhibition, primary screen | HEK293T StAR-luciferase reporter, SF-1/DAX-1 repression relief | inhibition, % at 6.8 µM | 370,000 tested, 1.1% active | AID 652010;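 active = inhibition above the mean over all tested compounds plus 3 SD, cut at about 3.6% in these data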;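 note: higher inhibition means more luminescence from relief of DAX-1 repression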
hcDAF12 agonist: activates DAF-12 receptor from parasite H. contortus; HEK293 hcDAF-12 lit1-tk-luc reporter, luminescence; 0% DMSO, 100% Δ7-dafachronic acid; activation, % at 6.8 µM; 370,000 tested, 1.4% active; AID 652067;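 active = activation above the mean of all tested compounds plus 3 SD, cut at about 5.5% in these data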
hgDAF12 conf: hgDAF-12 agonism, confirmation assay. shares compounds with hgDAF-12 ag. HEK293 GAL4-hgDAF12 luciferase reporter, agonist mode; percent of butyrate response. activation, % at 6.8 µM. 3,300 tested, 80% active. AID 743050;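 active = mean activation over triplicate wells above the hit cutoff derived from the earlier primary screen, cut at about 11% in these data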
LXR ag 2: activates human LXR-beta, counter-screen for DAF-12 agonists; shares compounds with hgDAF-12 ag; HEK293 Gal4-LXR luciferase reporter, 24 h; activation, % at 6.8 µM; 3,300 tested, under 10 active;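 active = mean activation of the triplicate above a set limit carried over from the primary screen, none filed active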
Target sequence (P55055 whole entry, looked up, the tested form may be a part): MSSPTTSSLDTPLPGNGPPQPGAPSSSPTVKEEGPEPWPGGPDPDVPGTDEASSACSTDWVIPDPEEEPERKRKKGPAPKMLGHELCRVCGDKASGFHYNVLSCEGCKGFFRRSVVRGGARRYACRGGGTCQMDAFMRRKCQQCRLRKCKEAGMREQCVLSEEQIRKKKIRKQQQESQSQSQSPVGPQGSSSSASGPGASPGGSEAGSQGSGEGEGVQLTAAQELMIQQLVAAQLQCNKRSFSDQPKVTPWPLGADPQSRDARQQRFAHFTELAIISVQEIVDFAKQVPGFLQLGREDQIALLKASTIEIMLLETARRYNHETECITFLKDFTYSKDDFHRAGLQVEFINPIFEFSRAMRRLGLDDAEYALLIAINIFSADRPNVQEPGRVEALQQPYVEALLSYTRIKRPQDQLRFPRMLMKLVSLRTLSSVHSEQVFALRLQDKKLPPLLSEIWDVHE
A number is an active result; - = inactive; . = no result given.

SMILES | hgDAF-12 ag | DAX1 inh-1 | ssDAF12 agonist | DAX1 inh-2 | hcDAF12 agonist | hgDAF12 conf | LXR ag 2
COc1ccc(Cl)cc1C(=O)O/N=C(\N)c1ccncc1 | - | - | - | - | - | . | .
O=[N+]([O-])c1ccc(NN=Cc2ccc3c(c2)OCO3)nc1 | 15.2 | 7.2 | - | - | - | 16.5 | -
COc1ccc(C(=O)O/N=C(\N)c2ccccc2)cc1OC | 16.5 | 5.9 | - | - | - | 11.7 | -
N/C(=N\OC(=O)/C=C/c1ccccc1)c1ccccc1 | 17.4 | - | - | 4.3 | - | 14.5 | -
N/C(=N\OC(=O)c1ccc2ccccc2c1)c1ccc(Br)cc1 | - | - | - | - | - | . | .
CCOc1ccc(-c2n[nH]c(C(=O)NN)c2C)cc1 | 16 | - | - | - | - | - | -
CN1CCCN(C(=O)CSc2nnc(-c3cccnc3)n2C2CCCCC2)CC1 | - | . | - | - | - | . | .
COc1ccc(-n2ncc3c(NC(C)C)ncnc32)cc1 | 19 | - | - | - | - | 17 | -
O=[N+]([O-])c1ccc2nc(-c3ccccc3)[nH]c2c1 | 20 | - | - | 4.0 | - | 18 | -
c1cncc(-c2nc(-c3ccc4c(c3)OCCO4)cs2)c1 | 15.1 | 4.6 | - | - | 5.8 | 15.7 | -
Cc1cc(Nc2ccc(F)c(Cl)c2)n2nc(C)nc2n1 | - | - | - | - | - | . | .
C[C@H]1CCCN1c1cccc2c1S(=O)(=O)N1CC[C@@H](C1)O2 | - | . | - | - | - | . | .
O=C(/C(C=Nc1cc2c(oc1=O)CCCC2=O)=C(\O)c1ccccc1)c1ccccc1 | 14 | - | - | - | - | - | -
CCOc1ccc(CN(CCC#N)C(=S)NC(=O)c2ccccc2)cc1 | 17.4 | - | - | - | - | - | -
O=C(N/N=C/c1cc(O)ccc1[N+](=O)[O-])c1ccc2c(c1)OCCO2 | 17.8 | - | - | 3.6 | - | 13.6 | -
COc1cc(C2Nc3ccccc3C(=O)N2c2ccc(Cl)cc2)c(Cl)cc1OCC(=O)O (centres undefined) | 14.2 | - | - | 4.0 | - | - | -
O=[N+]([O-])c1ccc(S(=O)(=O)NN=Cc2ccc3c(c2)OCO3)cc1 | - | - | - | - | - | . | .
CC(C)N1CCCCC(NC(=O)c2cccc(C(F)(F)F)c2)C1=O (centres undefined) | - | . | - | - | - | . | .
O=S1(=O)CCOCC(CO)N1Cc1cccc(Br)c1 (centres undefined) | - | . | - | - | - | . | .
CCCCN1CCc2c([nH]c3ccc(C)cc23)C1=O | 15 | - | - | 3.9 | - | - | -
O=C(Nc1ccc(OC(F)F)c(Cl)c1)c1ccccn1 | 14 | 5.2 | 1.4 | 4.5 | - | 17 | -
O=C(COC(=O)c1nc(Cl)ccc1Cl)Nc1ccc(Cl)cc1 | - | - | - | - | - | . | .
COc1ccc(CCNC(=O)c2cc(-c3cccs3)on2)cc1OC | . | - | . | . | . | . | .
Cc1c(/C=C/C(=O)c2ccc(O)cc2)cnn1C | 16.9 | - | - | - | - | - | -
COc1ccc(NC(=O)c2cc(F)cc(F)c2)cc1Cl | - | - | - | - | - | . | .
SMILES | hgDAF-12 ag | DAX1 inh-1 | ssDAF12 agonist | DAX1 inh-2 | hcDAF12 agonist | hgDAF12 conf | LXR ag 2
CCCCCc1ccc(-c2ccc(/C=C/C(=O)O)cc2)nc1 | - | - | - | - | - | . | .
CCC(=O)Nc1cccc(NC(=S)NC(=O)c2ccc(C)cc2)c1 | 14 | 4.8 | - | 3.8 | - | 16 | -
C/C(CC(=O)NCc1ccc(Cl)cc1)=N\NC(=O)c1ccccc1F | 14 | - | 1.5 | - | - | - | -
CCn1ncc(/C=C/C(=O)c2ccccc2)c1C | 16.8 | - | - | - | - | 12.5 | -
CCNC(=O)C[C@H]1CC[C@H]2[C@@H](COc3ccc(NC(=O)c4ccc5c(c4)OCO5)cc3C(=O)N2C)O1 | - | . | - | - | - | . | .
COc1ccc(C(=O)Nc2ccc3c(c2)OCCO3)cc1Br | 14.7 | - | - | - | - | 15.1 | -
N#C/C(=C\c1ccc(N2CCOCC2)cc1)c1ccccc1 | 21.3 | - | - | - | 6.1 | 17.2 | -
C[C@@H]1OC(C2CCCCC2)N(C)[C@H]2C[C@H]3c4[nH]c5cccc(-c6ccccc6)c5c4CCN3C[C@@H]12 (some centres undefined) | - | . | - | - | - | . | .
O=C(Cc1ccc(Br)cc1)Nc1ccc(S(=O)(=O)N2CCCC2)cc1 | - | - | - | - | - | . | .
CC1Oc2ccccc2C=C1/C=N/NC(=O)c1ccccc1 (centres undefined) | 14.0 | - | - | - | - | - | -
Cc1csc(NC(=O)c2ccc3c(c2)OCO3)n1 | 16.6 | - | - | - | - | 15.9 | -
COc1ccc(C(=O)N/C(=C\c2cn(C)c3ccccc23)C(=O)NCCCN2CCOCC2)cc1OC | - | - | - | - | - | . | .
C/C(=N/NC(=O)C1CCCC1)c1ccc(NC(=O)C(F)(F)F)cc1 | - | - | - | - | - | . | .
Cc1ccc(C(=O)COC(=O)c2ccc(O)cc2)cc1 | 14 | - | - | - | - | - | -
CCOC(=O)c1ccc(Nc2ncccc2[N+](=O)[O-])cc1 | 18.3 | - | 1.7 | - | 6.0 | 18.9 | -
COCCCn1cc(CN2CC=CS2(=O)=O)nn1 | - | . | - | - | - | . | .
CC(=O)c1ccc(N=Nc2ccc(N(C)C)cc2)cc1 | 13.4 | - | 1.0 | - | - | 11.8 | -
O=C(Nc1ccc2c(c1)OCCO2)c1ccc2nccnc2c1 | 14.7 | - | - | 4.3 | - | 15.2 | -
Cc1c(C(=O)Nc2ccccc2F)cnn1-c1ccccc1 | 13.6 | - | - | - | - | 12.8 | -
C/C(N)=C(/C#N)C(=O)CSc1nnc(-c2ccccc2Br)o1 | 14.4 | - | - | 3.8 | - | 17.1 | -
C[C@@H]1COc2cc(Br)ccc2S(=O)(=O)N1Cc1cn(Cc2ccc(C(F)(F)F)cc2)nn1 | - | . | - | - | - | . | .
CCOC(=O)c1ccccc1NC1c2ccccc2C(=O)N1c1ccc(C)cn1 (centres undefined) | 15 | - | - | - | - | - | -
O=C(Cn1nc(-c2ccccc2)ccc1=O)NCCc1cccc(F)c1 | - | . | - | - | - | . | .
C=CCN=C1NC(c2cccc(F)c2)C(C(=O)OC)=C(C)N1Cc1cccc(C(F)(F)F)c1 (centres undefined) | - | . | - | - | - | . | .
C[C@H]1[C@H](NCc2cccnc2)CC[C@@]23CCCN2C(=O)CCC[C@@H]13 | - | . | - | . | - | . | .
O=C(OCC#CCSc1nnc(-c2cccs2)o1)c1ccc(F)cc1 | - | . | - | . | - | . | .
CCCCCCCCN1C(=O)[C@@H](CC(=O)NCC23CC4CC(CC(C4)C2)C3)C[C@@]2(C(=O)OC)C1=C[C@H](C(C)C)O[C@@H]2C1CC1 | - | . | - | - | - | . | .
Fc1ccc(Nc2nc3ccccc3s2)cc1 | 26 | - | - | - | - | 12 | -
CCOc1ccc(-n2c(SCC(=O)Nc3cc(C)c(NC(=O)c4ccccc4)cc3OC)nnc2-c2ccncc2)cc1 | - | . | - | - | - | . | .
